Usually inhibition stands for the change of the read-out against control, counted positive when it falls.

Here are results for 13 compounds from PubChem BioAssay.

Activity calls are given as the source filed them.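 The calls were made as follows, unless noted: active = differentiation response of at least 50%, scaled between solvent and reference control, from cells with both markers; inactive = the rest.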

A short description of experiment [1]: reduced mouse 2C T cell binding to pMHC/ICAM-1 vesicles – MLPCN validation set, flow cytometry, LFA-1/ICAM-1 modulator project, pilot screen (AID 2523;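 active = response below a set limit, under 55% cells CD8-positive and vesicle-bound, and CD8 cells' 90th-percentile brightness under 279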;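 as to vesicle binding response: mean PE anti-B7-1 fluorescence of CD8+ cells relative to row control; 100% = QL9-loaded vesicles with DMSO vehicle in the same plate row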). As to conditions: 2C mouse CD8+ T cells, at 7 µM, stronger effect = lower value; double positive events: measured here: CD8+/vesicle+ event percentage. (Flow cytometry measures light scatter and fluorescence of single cells or particles in a stream.)

In experiment [2] the target is Integrin beta-1 (Homo sapiens) + Integrin alpha-4 (Homo sapiens) (UniProt P13612+P05556). The experiment can be described thus: alpha4beta1 integrin LIBS antibody binding reduction – U937 cells, HUTS-21 mAb, flow cytometry, validation set, VLA-4 allosteric modulator project, pilot screen (AID 2674;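 active = inhibition above 50%, about 3 SD of the validation set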;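 also: antibody binding induced by the VLA-4 ligand LDV present at three times its Kd; 0% = LDV ligand with antibody and no compound and 100% = antibody without LDV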). The note with it: HUTS-21 LIBS mAb binding, at 6.7 µM, stronger effect = higher value, binding induced by LDV ligand.
Sequence of Integrin beta-1 (Homo sapiens) + Integrin alpha-4 (Homo sapiens) (P05556 whole entry, looked up): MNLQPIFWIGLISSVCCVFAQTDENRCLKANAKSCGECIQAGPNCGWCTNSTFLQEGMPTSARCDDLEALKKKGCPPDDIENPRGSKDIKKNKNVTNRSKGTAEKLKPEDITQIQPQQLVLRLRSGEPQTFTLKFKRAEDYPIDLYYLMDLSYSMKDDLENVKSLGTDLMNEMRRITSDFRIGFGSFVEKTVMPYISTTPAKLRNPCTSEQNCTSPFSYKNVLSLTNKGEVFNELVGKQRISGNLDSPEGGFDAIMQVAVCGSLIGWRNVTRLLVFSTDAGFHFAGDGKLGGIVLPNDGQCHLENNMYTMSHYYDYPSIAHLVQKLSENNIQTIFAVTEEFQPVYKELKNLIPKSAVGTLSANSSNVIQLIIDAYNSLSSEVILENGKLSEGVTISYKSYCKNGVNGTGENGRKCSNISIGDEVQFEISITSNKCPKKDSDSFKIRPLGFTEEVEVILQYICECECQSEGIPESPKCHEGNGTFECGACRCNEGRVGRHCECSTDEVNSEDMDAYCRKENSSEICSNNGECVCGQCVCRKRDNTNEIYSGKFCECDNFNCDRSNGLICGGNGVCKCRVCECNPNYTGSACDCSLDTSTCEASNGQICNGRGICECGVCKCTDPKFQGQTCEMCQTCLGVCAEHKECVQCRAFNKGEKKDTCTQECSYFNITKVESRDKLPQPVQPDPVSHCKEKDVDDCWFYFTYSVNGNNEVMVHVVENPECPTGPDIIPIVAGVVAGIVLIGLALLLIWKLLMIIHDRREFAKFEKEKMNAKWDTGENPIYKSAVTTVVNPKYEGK
Sequence of Integrin beta-1 (Homo sapiens) + Integrin alpha-4 (Homo sapiens) (P13612 whole entry, looked up): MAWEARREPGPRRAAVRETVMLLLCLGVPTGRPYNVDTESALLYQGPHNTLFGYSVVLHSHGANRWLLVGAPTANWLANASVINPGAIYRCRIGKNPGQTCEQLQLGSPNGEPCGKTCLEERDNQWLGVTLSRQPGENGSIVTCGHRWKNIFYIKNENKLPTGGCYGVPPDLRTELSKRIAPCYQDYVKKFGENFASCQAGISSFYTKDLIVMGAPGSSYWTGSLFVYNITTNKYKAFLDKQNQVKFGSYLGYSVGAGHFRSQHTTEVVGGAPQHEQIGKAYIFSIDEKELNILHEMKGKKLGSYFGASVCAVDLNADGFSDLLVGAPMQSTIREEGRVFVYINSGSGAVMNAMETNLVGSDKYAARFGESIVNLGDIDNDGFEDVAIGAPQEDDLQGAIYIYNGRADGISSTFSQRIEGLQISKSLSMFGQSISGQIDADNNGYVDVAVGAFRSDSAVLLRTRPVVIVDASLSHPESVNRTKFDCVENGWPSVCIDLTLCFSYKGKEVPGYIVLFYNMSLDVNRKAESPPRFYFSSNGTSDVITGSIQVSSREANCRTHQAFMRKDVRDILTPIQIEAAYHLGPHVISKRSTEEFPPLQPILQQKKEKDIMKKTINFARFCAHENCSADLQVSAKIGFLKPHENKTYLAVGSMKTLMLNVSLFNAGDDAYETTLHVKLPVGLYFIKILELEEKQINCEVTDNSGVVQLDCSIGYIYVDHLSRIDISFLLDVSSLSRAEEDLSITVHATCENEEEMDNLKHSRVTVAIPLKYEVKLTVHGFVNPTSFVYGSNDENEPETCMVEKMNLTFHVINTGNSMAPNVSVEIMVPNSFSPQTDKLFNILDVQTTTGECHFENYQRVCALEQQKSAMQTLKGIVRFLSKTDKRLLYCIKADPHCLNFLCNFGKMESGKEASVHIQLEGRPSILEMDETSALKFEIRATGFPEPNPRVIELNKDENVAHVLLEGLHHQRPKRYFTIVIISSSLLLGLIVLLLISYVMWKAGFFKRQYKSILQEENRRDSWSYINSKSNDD

Experiment [3] can be described thus: calorie-restriction mimetic ROS inhibitors, yeast – validation compound set, pilot screen (AID 2706;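 active = superoxide response below 65% of plate, a cut near 3 SD across the whole screen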;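 also: yeast exposed to compound for one week at 30 degrees C before staining; 100% = mean of all compound wells on the same plate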). As to conditions: S. cerevisiae aging, superoxide DHE fluorescence; at 10 µM, stronger effect = lower value.
Experiment [4] concerns the target Beta-adrenergic receptor kinase 1 (Homo sapiens) (UniProt P25098). The experiment can be described thus: GRK2 binders displacing RNA aptamer, biochemical, validation, human GRK2, bead flow cytometry (AID 488806;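 active = aptamer binding inhibition above 30%, about 3 SD of noise from non-fluorescent compounds; inactive = inhibition at or below 30%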). As to conditions: bead-bound GRK2, FAM-aptamer displacement, at 10 µM, stronger effect = higher value.
Experiment [5] has as its target Beta-2 adrenergic receptor (Homo sapiens) (UniProt P07550). As to the kind of experiment: agonist-induced loss of surface beta2AR – cell-based, FAP fluorogen, flow cytometry, validation set, pilot screen (AID 504459;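 active = percent response above 42, roughly 3 SD of non-fluorescent test compounds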;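 also: agonist-driven loss of surface beta2AR via internalization measured by FAP dye flow cytometry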). The note with it: Am2.2-beta2AR cells, at 10 µM, stronger effect = higher value.
Experiment [6] deals with AP-2 complex subunit beta (Homo sapiens) (UniProt P63010). As to the kind of experiment: beta-arrestin/AP2 interaction blockers – biochemical, validation set, GST-AP2 beads, flow cytometry, pilot screen (AID 504541;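 active = inhibition above 54%, about 3 SD of non-fluorescent compounds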;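 also: AP2 carries R879A mutation and is captured from E. coli lysate; bead-bound FITC arrestin peptide fluorescence measuring arrestin peptide binding to AP2; 0% = DMSO wells and 100% = excess unlabeled arrestin peptide control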). The note with it: FITC arrestin peptide, at 10 µM, stronger effect = higher value, AP2 beta2 appendage fragment, R879A mutant.
Sequence of AP-2 complex subunit beta (Homo sapiens) (P63010 whole entry, looked up, the tested form may be a part, one chain of several): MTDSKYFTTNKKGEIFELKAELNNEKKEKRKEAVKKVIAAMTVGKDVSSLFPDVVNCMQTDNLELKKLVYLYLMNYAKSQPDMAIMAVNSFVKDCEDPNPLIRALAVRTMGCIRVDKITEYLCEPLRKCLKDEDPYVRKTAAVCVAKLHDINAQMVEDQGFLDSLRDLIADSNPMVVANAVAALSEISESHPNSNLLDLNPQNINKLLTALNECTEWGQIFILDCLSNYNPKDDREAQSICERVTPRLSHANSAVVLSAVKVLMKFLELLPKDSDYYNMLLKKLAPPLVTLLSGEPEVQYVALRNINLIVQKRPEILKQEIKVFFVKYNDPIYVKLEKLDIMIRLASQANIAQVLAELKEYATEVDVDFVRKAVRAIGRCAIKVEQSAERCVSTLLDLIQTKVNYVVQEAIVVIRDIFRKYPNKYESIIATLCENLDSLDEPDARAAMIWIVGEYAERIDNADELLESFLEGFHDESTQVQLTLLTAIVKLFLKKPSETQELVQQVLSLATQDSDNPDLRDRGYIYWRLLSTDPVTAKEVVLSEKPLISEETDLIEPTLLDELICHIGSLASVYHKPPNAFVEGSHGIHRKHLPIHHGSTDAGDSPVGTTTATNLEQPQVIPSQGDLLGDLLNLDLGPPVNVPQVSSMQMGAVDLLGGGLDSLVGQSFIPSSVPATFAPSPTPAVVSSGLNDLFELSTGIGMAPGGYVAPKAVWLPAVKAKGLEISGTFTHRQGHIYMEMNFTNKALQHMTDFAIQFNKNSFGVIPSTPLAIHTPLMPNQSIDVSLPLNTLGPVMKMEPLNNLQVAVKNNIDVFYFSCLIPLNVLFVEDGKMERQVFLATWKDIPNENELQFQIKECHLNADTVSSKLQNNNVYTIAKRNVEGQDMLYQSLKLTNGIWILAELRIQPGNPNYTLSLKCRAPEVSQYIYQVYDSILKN
A short description of experiment [7]: cytosolic pH regulators acting via V-ATPase – S. cerevisiae, pHLuorin, HTS validation (AID 504600; in the data active = response above about 15%;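 also: plate controls were DMSO for no effect and reference compound for full effect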). As to conditions: V-ATPase proton transport, at 10 µM, stronger effect = higher value.
For experiment [8], the system named is anti-desmoglein-3 scFv antibody binding to human DSG3. The experiment can be described thus: blockers of pathogenic pemphigus antibody–desmoglein-3 binding – biochemical, validation compound set, bead-based, flow cytometry, pilot screen (AID 588368;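 active = binding below the plate cutoff, the plate median minus 3 SD, with a reading above zero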;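 also: signal is the median channel fluorescence of bead-bound GFP antibody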). As to conditions: Protein G beads, DSG3-Fc, scFv-GFP binding, at 10 µM, stronger effect = lower value.
The nature of experiment [9]: Nile Red efflux blockade in pump-expressing yeast – validation compound set, multiplex, phenotypic, pilot screen (AID 588506;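 active = efflux inhibition above 0.42, the validation set average plus 4 SD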;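 also: Nile Red retained in cells so higher fluorescence means more efflux inhibition; 0 = negative control wells and 1 = enniatin B 25 µM full block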). The note with it: S. cerevisiae pump-expressing triplex, Nile Red efflux flow cytometry; at 10 µM; stronger effect = higher value; the pumps come from Candida albicans.
The target in experiment [10] is ATP-binding cassette sub-family B member 6 (Homo sapiens) (UniProt Q9NP58). As to the kind of experiment: blockers of ABCB6-driven porphyrin uptake – K562-ABCB6 cells, flow cytometry, validation set, pilot screen (AID 588550;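 active = inhibition above the screen-wide mean plus 3 SD, about 51%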;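 also: 0% = DMSO wells and 100% = benzethonium chloride 70 µM positive control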). The note with it: K562-ABCB6 porphyrin accumulation, 1 h, at 10 µM, stronger effect = higher value.
Sequence of ATP-binding cassette sub-family B member 6 (Homo sapiens) (Q9NP58 whole entry, looked up): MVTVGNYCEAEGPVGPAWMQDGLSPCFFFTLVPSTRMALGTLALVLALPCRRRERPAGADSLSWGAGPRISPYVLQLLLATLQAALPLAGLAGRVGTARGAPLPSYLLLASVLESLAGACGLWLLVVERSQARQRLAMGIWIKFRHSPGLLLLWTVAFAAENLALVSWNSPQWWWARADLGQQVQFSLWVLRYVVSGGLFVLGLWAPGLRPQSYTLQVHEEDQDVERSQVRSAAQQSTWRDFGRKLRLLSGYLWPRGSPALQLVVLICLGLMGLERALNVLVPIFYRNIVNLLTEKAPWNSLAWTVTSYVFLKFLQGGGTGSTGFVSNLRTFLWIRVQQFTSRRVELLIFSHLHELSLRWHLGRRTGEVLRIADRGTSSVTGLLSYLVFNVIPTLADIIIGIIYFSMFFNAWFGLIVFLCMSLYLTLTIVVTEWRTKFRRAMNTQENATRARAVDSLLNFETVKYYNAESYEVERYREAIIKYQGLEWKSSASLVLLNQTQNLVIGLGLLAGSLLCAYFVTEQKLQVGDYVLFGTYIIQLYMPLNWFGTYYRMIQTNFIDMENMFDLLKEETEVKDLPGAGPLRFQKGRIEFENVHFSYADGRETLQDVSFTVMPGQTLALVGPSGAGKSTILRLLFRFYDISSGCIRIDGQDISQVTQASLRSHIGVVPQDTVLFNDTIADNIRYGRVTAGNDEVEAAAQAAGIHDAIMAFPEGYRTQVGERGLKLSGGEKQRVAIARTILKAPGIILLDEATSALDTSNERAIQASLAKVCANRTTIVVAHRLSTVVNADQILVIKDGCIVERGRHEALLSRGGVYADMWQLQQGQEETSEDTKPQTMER
A short description of experiment [11]: AML differentiation inducers, ER-HoxA9 marrow cells – cell-based, GFP/MAC1 double positive, flow cytometry, validation set, primary screen (AID 588685).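 Also: compound exposure lasts four days before antibody staining and flow analysis; 0% = DMSO wells and 100% = 5 µM fulvestrant positive control.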 As to conditions: stronger effect = higher value, normalized: vehicle 0, fulvestrant 100.

Sequence of Beta-adrenergic receptor kinase 1 (Homo sapiens) (P25098 whole entry, looked up): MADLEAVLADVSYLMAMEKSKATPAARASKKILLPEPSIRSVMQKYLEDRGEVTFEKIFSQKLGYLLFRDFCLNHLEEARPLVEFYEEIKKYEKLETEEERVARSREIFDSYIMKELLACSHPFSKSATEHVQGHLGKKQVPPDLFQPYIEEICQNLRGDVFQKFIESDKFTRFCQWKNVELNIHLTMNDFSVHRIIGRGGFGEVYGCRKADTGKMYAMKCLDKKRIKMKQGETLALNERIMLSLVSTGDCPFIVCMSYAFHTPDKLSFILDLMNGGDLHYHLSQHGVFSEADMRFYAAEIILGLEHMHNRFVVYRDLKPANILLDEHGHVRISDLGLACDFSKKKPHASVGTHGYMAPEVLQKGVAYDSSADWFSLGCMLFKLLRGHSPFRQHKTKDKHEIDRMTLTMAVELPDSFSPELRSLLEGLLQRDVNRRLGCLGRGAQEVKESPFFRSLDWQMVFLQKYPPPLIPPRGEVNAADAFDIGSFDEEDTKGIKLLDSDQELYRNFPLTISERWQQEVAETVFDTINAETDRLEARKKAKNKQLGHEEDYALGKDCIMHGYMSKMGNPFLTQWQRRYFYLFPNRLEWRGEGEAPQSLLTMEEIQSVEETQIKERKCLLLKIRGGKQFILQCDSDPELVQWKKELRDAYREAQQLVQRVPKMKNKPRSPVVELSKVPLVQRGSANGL
Sequence of Beta-2 adrenergic receptor (Homo sapiens) (P07550 whole entry, looked up): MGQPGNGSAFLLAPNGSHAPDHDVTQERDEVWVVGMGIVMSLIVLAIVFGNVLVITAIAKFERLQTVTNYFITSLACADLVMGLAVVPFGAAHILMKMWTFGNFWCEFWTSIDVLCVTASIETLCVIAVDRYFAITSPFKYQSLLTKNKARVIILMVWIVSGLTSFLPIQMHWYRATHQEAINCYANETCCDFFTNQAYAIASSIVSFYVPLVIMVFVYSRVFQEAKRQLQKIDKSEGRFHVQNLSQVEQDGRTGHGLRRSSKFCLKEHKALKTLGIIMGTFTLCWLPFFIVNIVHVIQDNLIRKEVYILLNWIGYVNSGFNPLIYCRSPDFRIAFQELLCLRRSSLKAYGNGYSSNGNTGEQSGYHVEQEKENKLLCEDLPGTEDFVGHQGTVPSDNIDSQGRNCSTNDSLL

In [1], `CCc1ccc(/C=C2\SC(=S)N(CCC(=O)N3CCN(C)CC3)C2=O)cc1` had a double positive events of 56.3%. In addition, in experiment [1], the vesicle binding response was 275% (inactive). Moreover, the inhibition in experiment [2] is -16.8% (inactive); in [6], -7.8% (inactive); in [10], 2% (inactive). For the same compound, the superoxide response (% of plate) in experiment [3] was 90.8% (inactive). Besides, in experiment [4], the aptamer binding inhibition is -1% (inactive). The response in experiment [5] is 39.6% (inactive); in [7], -6.7% (inactive). Moreover, the binding (% of control) in experiment [8] is 101% (inactive). Besides, in experiment [9], the efflux inhibition (fraction of control) was 0.3 (inactive). The differentiation response in experiment [11] is 10.4% (inactive).
`COc1ccc(-c2cc(=O)oc3c(C)c(O)c(CN(C)C)cc23)cc1` gave a double positive events in [1] of 66%. Further, the vesicle binding response in experiment [1] is 183% (inactive). Besides, the inhibition is 9.63% (inactive) in [2], 2.69% (inactive) in experiment [6] and 0% (inactive) in experiment [10]. In [3], the superoxide response (% of plate) was 96.8% (inactive). In [4], the aptamer binding inhibition is 1% (inactive). Besides, the response in experiment [5] is -14.6% (inactive); in experiment [7], 5.58% (inactive). Further, the binding (% of control) in experiment [8] was 98.3% (inactive). The efflux inhibition (fraction of control) in experiment [9] is 0.42 (inactive). Besides, in experiment [11], the differentiation response was 2.74% (inactive).
`COc1cc2cc(C(=O)O)n(C)c2c(OC)c1OC` gave a double positive events in experiment [1] of 54.5%. In addition, in experiment [1], the vesicle binding response is 184% (inactive). Moreover, the inhibition in experiment [2] is 5.36% (inactive); in experiment [6], 17.7% (inactive); in experiment [10], 2% (inactive). Further, the superoxide response (% of plate) in [3] was 103% (inactive). Besides, the aptamer binding inhibition in experiment [4] was -6% (inactive). For the same compound, the response in [7] is -19.4% (inactive). Further, the binding (% of control) in [8] is 106% (inactive). In experiment [9], the efflux inhibition (fraction of control) is -0.01 (inactive). The differentiation response in [11] is -3.43% (inactive).
Take `Cc1c(OCC(=O)NC(Cc2c[nH]c3ccc(O)cc23)C(=O)O)ccc2c3c(c(=O)oc12)CCC3` (centres undefined): the double positive events in [1] is 51.4%. The vesicle binding response in [1] was 218% (inactive). For the same compound, the inhibition in experiment [2] was 6.29% (inactive); in experiment [6], 3.65% (inactive); in experiment [10], 11% (inactive). Further, the superoxide response (% of plate) in experiment [3] is 87.9% (inactive). The aptamer binding inhibition in experiment [4] is 3% (inactive). The response in experiment [7] is 6.27% (inactive). In addition, in experiment [8], the binding (% of control) was 101% (inactive). In addition, in [9], the efflux inhibition (fraction of control) was -0.5 (inactive). In experiment [11], the differentiation response is -22.8% (inactive).
In turn, `COc1ccc(C(=O)OCc2cc3cccc(C)c3[nH]c2=O)cc1` gave a double positive events in [1] of 49.3%. Moreover, the vesicle binding response in experiment [1] is 163% (inactive). The inhibition was 5.36% (inactive) in experiment [2], 8.12% (inactive) in experiment [6] and 8% (inactive) in [10]. In experiment [3], the superoxide response (% of plate) was 112% (inactive). The aptamer binding inhibition in [4] is 0% (inactive). The response in experiment [7] is -29% (inactive). For the same compound, the binding (% of control) in experiment [8] was 96.4% (inactive). The efflux inhibition (fraction of control) in experiment [9] is 0.06 (inactive). Moreover, the differentiation response in experiment [11] was -29.3% (inactive).
For `CCN(Cc1cnn(C)c1)Cc1nc(C(c2ccccc2)c2ccccc2)no1`, in experiment [1], the double positive events stood at 61.8%. For the same compound, the vesicle binding response in [1] was 168% (inactive). In addition, the inhibition is 7.4% (inactive) in experiment [2], -13.6% (inactive) in [6] and 1% (inactive) in experiment [10]. In addition, the superoxide response (% of plate) in experiment [3] was 120% (inactive). Further, the aptamer binding inhibition in [4] is -5% (inactive). Moreover, the response in experiment [5] is -21.6% (inactive); in experiment [7], -8.11% (inactive). In addition, in experiment [8], the binding (% of control) is 98.8% (inactive). Also, the efflux inhibition (fraction of control) in experiment [9] was -0.04 (inactive). In addition, the differentiation response in [11] is 16.7% (inactive).
In experiment [1], `C(=C/c1nccc2c1[nH]c1ccccc12)/c1ccc2c(c1)OCO2` had a double positive events of 58.5%. Further, the vesicle binding response in experiment [1] was 170% (inactive). Further, the results for the inhibition in [2], in experiment [6] and in [10] were -239% (inactive), 23.3% (inactive) and 8% (inactive), respectively. In experiment [3], the superoxide response (% of plate) was 93.4% (inactive). The aptamer binding inhibition in experiment [4] was -1% (inactive). For the same compound, in experiment [7], the response is 1.54% (inactive). Besides, the binding (% of control) in experiment [8] is 144% (inactive). Besides, the efflux inhibition (fraction of control) in experiment [9] was -0.35 (inactive). Moreover, in experiment [11], the differentiation response was -18% (inactive).
In experiment [1], `CCNCCC(CCC(C)C)c1ccc2c(c1)OCO2` (centres undefined) had a double positive events of 54.2%. In experiment [1], the vesicle binding response is 233% (inactive). For the same compound, the results for the inhibition in experiment [2], in experiment [6] and in experiment [10] were 9.09% (inactive), -9.39% (inactive) and -3% (inactive), respectively. For the same compound, the superoxide response (% of plate) in [3] was 103% (inactive). Further, in experiment [4], the aptamer binding inhibition was -1% (inactive). Further, in experiment [7], the response was -1.01% (inactive). Moreover, the binding (% of control) in experiment [8] was 96.9% (inactive). Besides, the efflux inhibition (fraction of control) in experiment [9] was -0.16 (inactive). Besides, in [11], the differentiation response is 9.49% (inactive).
`O=C(C1CCCCC1)N1CC(=O)N2CCc3ccccc3C2C1` (centres undefined) showed a double positive events in experiment [1] of 61.4%. Further, the vesicle binding response in experiment [1] was 225% (inactive). Moreover, the inhibition is -2.82% (inactive) in experiment [2], -1.09% (inactive) in experiment [6] and 3% (inactive) in experiment [10]. Also, the superoxide response (% of plate) in experiment [3] is 109% (inactive). Also, the aptamer binding inhibition in experiment [4] is 1% (inactive). In addition, the response in [5] was -15.4% (inactive); in [7] it was -5.39% (inactive). In experiment [8], the binding (% of control) is 101% (inactive). Further, in experiment [9], the efflux inhibition (fraction of control) is 0 (inactive). Further, in experiment [11], the differentiation response is 29.5% (inactive).
Regarding `COc1cc(/C=C(\C#N)C(=O)N2CCc3ccccc32)ccc1O`, in [1], the double positive events amounted to 64.1%. In [1], the vesicle binding response was 273% (inactive). Moreover, the inhibition in experiment [2] is -88.6% (inactive); in experiment [6], -7.55% (inactive); in experiment [10] it was -41% (inactive). The superoxide response (% of plate) in experiment [3] was 98.9% (inactive). The aptamer binding inhibition in [4] was -1% (inactive). Also, the response in experiment [5] was 0.72% (inactive); in experiment [7], 1.46% (inactive). The binding (% of control) in experiment [8] is 105% (inactive). Besides, in experiment [9], the efflux inhibition (fraction of control) is 0.19 (inactive). In addition, the differentiation response in experiment [11] was 2.46% (inactive).
Compound `O=C(Nc1c(C(=O)O)[nH]c2ccccc12)NC1CCCCC1` registered a double positive events in experiment [1] of 60.3%. Further, the vesicle binding response in experiment [1] is 190% (inactive). Further, the inhibition in [2] was -17.3% (inactive); in [6] it was 3.04% (inactive); in experiment [10] it was -3% (inactive). The superoxide response (% of plate) in experiment [3] is 102% (inactive). Moreover, the aptamer binding inhibition in experiment [4] was 4% (inactive). The values for the response in experiment [5] and in experiment [7] were -18.9% (inactive) and 5.33% (inactive), respectively. Further, the binding (% of control) in [8] was 101% (inactive). For the same compound, the efflux inhibition (fraction of control) in experiment [9] was -0.13 (inactive). Also, the differentiation response in [11] was -4% (inactive).
For `CSc1ccc2c(c1)N(CCC1CCCCN1C)c1ccccc1S2` (centres undefined), the double positive events in experiment [1] came out at 66.7%. The vesicle binding response in experiment [1] is 166% (inactive). Moreover, the inhibition was 27.1% (inactive) in experiment [2] and 0.21% (inactive) in experiment [6]. Moreover, the superoxide response (% of plate) in [3] is 88.6% (inactive). In addition, the aptamer binding inhibition in experiment [4] was -7% (inactive). The response in [5] was 60.7% (active); in [7], -0.24% (inactive). In [8], the binding (% of control) is 106% (inactive). For the same compound, the efflux inhibition (fraction of control) in [9] was -0.145 (inactive). Moreover, the differentiation response in experiment [11] was 11.5% (inactive).
The compound `O=C(NCC1CCCCN1)c1cc(OCC(F)(F)F)ccc1OCC(F)(F)F` (centres undefined) yielded a double positive events in experiment [1] of 51.3%. Besides, the vesicle binding response in experiment [1] is 183% (inactive). In addition, the inhibition is 1.62% (inactive) in [2], -20.4% (inactive) in experiment [6] and 14% (inactive) in [10]. Besides, the superoxide response (% of plate) in [3] was 102% (inactive). Besides, the aptamer binding inhibition in experiment [4] was -3% (inactive). Besides, in experiment [7], the response was 0.89% (inactive). Further, the binding (% of control) in experiment [8] is 103% (inactive). Besides, the efflux inhibition (fraction of control) in experiment [9] is -0.05 (inactive). In addition, in [11], the differentiation response was -8.27% (inactive).
